Assay results published in PubChem BioAssay.
Active and inactive are the calls of the source.

Tests used:
[1] = optical density shifts of acrAB sulA E. coli – strain DRC41, OD650, 48 h, E. coli filamentation inducer project, primary screen (AID 1152); settings: higher = more signal, called active from +8 up or from −8 down;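 further: E. coli MC1000 strain DRC41 lacking acrAB efflux pump and sulA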
[2] = probe aLefty1 binding on compound microarray – biochemical, small-molecule microarray, 635/667 nm fluorescence, primary screen (AID 1153); settings: higher = more signal;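 further: score merges spot fluorescence with signal-to-noise ratio from the scanned slide images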
[3] = plasmodial surface anion channel blockers, osmotic lysis – cell-based, P. falciparum Indochina, OD700, 1 h, primary screen (AID 1154); settings: P. falciparum Indochina infected RBC osmotic lysis, higher = more signal, called active from +8 up or from −8 down
[4] = plasmodial surface anion channel blockers, osmotic lysis – cell-based, P. falciparum Indochina, OD700, 2 h, primary screen (AID 1155);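 further: lysis reports solute entry through the parasite surface anion channel PSAC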; settings: P. falciparum Indochina infected erythrocytes, higher = more signal, called active from +8 up or from −8 down
[5] = changes in parasitized red cell lysis, either direction – P. falciparum Indochina, OD700, 3 h, PSAC antagonist project, primary screen (AID 1156); settings: P. falciparum-infected erythrocytes, osmotic lysis, higher = more signal, called active from +8 up or from −8 down
[6] = plasmodial surface anion channel blockers, osmotic lysis – cell-based, P. falciparum Indochina, OD700, 18 h, primary screen (AID 1157); settings: P. falciparum Indochina infected erythrocytes, osmotic lysis OD700, 18 h; higher = more signal, called active from +8 up or from −8 down
[7] = S6 kinase pathway phospho-S6 level changes – cell-based, A549, cytoblot, luminescence, serum-stimulated, primary screen (AID 1158); settings: 5 h, higher = more signal;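 further: serum-stimulated A549 lung adenocarcinoma cells; signal is phosphorylated S6 detected by cytoblot immunostaining with HRP secondary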
[8] = target: NADPH oxidase 2 (Homo sapiens) (UniProt P04839); experiment: compounds shifting NOX2 Amplex Red fluorescence – cell-based, HEK293-NOX2, PMA-stimulated, NOX inhibitor project, primary screen (AID 1159); settings: 45 min, higher = more signal, called active from +8 up or from −8 down; further: test concentration not given here
[9] = target: NADPH oxidase 4 (Homo sapiens) (UniProt Q9NPH5); experiment: compounds shifting NOX4 Amplex Red fluorescence – cell-based, HEK293-NOX4, tetracycline-induced, NOX inhibitor project, primary screen (AID 1160); settings: HEK293-NOX4, Amplex Red H2O2 fluorescence, 45 min; higher = more signal, called active from +8 up or from −8 down
[10] = target: NADPH oxidase 5 (Homo sapiens) (UniProt Q96PH1); experiment: compounds shifting NOX5 Amplex Red fluorescence – cell-based, HEK293-NOX5, NOX inhibitor project, primary screen (AID 1161); settings: HEK293-NOX5, ionomycin, 45 min, higher = more signal
[11] = compound effects on lung adenocarcinoma cell viability – A549, calcein-AM fluorescence, 48 h, basal, profiling panel (AID 1162); settings: higher = more signal; further: test concentration not given here
[12] = compound effects on differentiated 3T3-L1 adipocyte viability – cell-based, 3T3-L1 adipocytes, calcein-AM fluorescence, 48 h, basal, profiling panel (AID 1163); settings: 3T3-L1 adipocytes viability, higher = more signal; further: test concentration not given here
[13] = compound effects on hepatocellular carcinoma cell viability – HepG2, calcein-AM fluorescence, 48 h, basal, profiling panel (AID 1164); settings: higher = more signal; further: test concentration not given here
[14] = compound effects on multiple myeloma cell viability – MM1S, calcein-AM fluorescence, 48 h, basal, profiling panel (AID 1165); settings: higher = more signal;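 further: viability of MM1S multiple myeloma cells under basal unstimulated conditions; test concentration not given here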
[15] = calcein-AM signal in unstimulated myeloma cells – cell-based, calcein-AM fluorescence, 48 h, PK04 Diversity Set, profiling panel (AID 1166); settings: RPMI8226 myeloma viability, higher = more signal;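 further: cells grown under basal conditions without added stimulus; test concentration not given here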
[16] = JC-1 mitochondrial signal, unstimulated HepG2 cells – cell-based, JC-1 fluorescence, 24 h, 100 nL compound, profiling panel (AID 1167); settings: HepG2 mitochondrial potential, higher = more signal; further: test concentration not given here
[17] = JC-1 mitochondrial signal, unstimulated adipocytes – cell-based, JC-1 fluorescence, 3T3-L1 adipocytes, 24 h, 100 nL compound, profiling panel (AID 1168); settings: JC-1 mitochondrial fluorescence, higher = more signal, called active from +8 up or from −8 down; further: test concentration not given here
[18] = JC-1 mitochondrial signal, unstimulated myeloma cells – cell-based, JC-1 fluorescence, RPMI8226, 24 h, 100 nL compound, profiling panel (AID 1169); settings: JC-1 mitochondrial potential fluorescence, higher = more signal; further: test concentration not given here
[19] = JC-1 mitochondrial signal, unstimulated MM1S myeloma – cell-based, JC-1 fluorescence, 24 h, 100 nL compound, profiling panel (AID 1170); settings: MM1S mitochondrial potential, higher = more signal; further: test concentration not given here
[20] = resazurin metabolic signal in A549 cells – cell-based, resazurin fluorescence, 24 h, PK04 Diversity Set, profiling panel (AID 1171); settings: A549 viability, higher = more signal, called active from +8 up or from −8 down; further: test concentration not given here

Sequence of NADPH oxidase 2 (Homo sapiens) (P04839 whole entry, looked up): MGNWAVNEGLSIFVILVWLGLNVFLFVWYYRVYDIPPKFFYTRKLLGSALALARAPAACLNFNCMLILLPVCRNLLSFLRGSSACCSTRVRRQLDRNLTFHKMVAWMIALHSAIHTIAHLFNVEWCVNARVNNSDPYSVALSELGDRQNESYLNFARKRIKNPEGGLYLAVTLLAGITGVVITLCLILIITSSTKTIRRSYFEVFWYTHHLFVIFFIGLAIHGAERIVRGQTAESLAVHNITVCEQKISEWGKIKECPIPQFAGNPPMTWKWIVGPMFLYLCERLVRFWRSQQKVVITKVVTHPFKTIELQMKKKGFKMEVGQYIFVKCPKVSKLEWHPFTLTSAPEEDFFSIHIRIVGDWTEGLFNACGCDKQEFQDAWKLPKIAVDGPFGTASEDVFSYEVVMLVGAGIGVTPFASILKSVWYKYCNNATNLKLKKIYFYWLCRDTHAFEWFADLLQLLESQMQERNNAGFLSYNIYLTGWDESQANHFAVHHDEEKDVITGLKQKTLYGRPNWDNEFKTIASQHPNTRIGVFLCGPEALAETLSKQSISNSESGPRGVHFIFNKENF
Sequence of NADPH oxidase 5 (Homo sapiens) (Q96PH1 whole entry, looked up): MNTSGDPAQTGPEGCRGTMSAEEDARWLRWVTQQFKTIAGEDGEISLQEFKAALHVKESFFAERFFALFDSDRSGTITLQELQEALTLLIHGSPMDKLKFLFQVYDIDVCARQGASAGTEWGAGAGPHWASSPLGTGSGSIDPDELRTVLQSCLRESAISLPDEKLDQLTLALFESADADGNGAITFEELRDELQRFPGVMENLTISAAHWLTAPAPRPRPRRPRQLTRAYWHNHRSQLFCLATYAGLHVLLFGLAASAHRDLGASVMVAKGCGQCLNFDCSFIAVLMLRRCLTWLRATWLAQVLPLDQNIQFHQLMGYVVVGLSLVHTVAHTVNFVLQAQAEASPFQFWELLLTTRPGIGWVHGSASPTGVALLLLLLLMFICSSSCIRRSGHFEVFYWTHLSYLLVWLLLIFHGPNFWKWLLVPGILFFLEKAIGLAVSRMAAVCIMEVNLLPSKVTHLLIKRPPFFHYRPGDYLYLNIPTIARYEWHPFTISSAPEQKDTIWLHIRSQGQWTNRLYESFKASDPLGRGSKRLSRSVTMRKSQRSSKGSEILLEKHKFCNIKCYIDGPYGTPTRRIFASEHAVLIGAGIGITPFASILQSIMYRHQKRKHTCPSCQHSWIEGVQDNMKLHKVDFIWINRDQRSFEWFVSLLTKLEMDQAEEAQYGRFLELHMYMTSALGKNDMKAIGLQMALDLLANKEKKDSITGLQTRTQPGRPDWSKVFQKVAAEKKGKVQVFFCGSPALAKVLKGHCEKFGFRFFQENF
Sequence of NADPH oxidase 4 (Homo sapiens) (Q9NPH5 whole entry, looked up): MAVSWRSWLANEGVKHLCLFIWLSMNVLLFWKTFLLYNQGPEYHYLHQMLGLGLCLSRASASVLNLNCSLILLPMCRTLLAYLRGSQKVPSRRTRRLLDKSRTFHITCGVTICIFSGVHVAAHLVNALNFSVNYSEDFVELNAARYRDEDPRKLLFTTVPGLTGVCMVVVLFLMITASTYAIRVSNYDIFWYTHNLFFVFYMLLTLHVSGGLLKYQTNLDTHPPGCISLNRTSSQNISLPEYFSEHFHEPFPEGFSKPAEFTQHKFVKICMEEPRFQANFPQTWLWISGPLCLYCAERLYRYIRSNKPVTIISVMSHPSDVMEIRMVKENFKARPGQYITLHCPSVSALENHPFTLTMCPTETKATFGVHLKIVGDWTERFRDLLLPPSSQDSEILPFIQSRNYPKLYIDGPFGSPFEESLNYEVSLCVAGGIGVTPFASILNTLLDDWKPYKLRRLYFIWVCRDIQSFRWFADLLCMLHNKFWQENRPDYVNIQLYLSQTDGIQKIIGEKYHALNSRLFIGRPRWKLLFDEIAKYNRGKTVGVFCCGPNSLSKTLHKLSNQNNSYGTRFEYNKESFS

Row | Compound | z-score [1] | composite z-score [2] | z-score [3] | z-score [4] | z-score [5] | z-score [6] | z-score [7] | z-score [8] | z-score [9] | z-score [10] | z-score [11] | z-score [12] | z-score [13] | z-score [14] | z-score [15] | z-score [16] | z-score [17] | z-score [18] | z-score [19] | z-score [20]
1 | C=C(CCCC)/C(=C/C[C@H](OC(C)=O)c1ccc(OCCO)cc1)c1cnc2ccccc2c1 | 0.621 (inactive) | 0.0999 | 22 (active) | 6 (inactive) | 1.23 (inactive) | 1.04 (inactive) | -0.1 | -2.53 (inactive) | -0.429 (inactive) | -2.06 | -0.138 | 0.0248 | -0.257 | -2.17 | -0.861 | 1.91 | -1.26 (inactive) | -0.108 | -0.552 | 1.24 (inactive)
2 | COc1cc(OC)c(C(O)C2C=CC3C(=O)NC(=O)C3N2Nc2ccccn2)cc1Br (stereo not given) | -0.718 (inactive) | -0.172 | 1.54 (inactive) | 0.783 (inactive) | 0.332 (inactive) | 0.876 (inactive) | -0.732 | -0.0691 (inactive) | -2.81 (inactive) | -2.05 | 0.837 | -1.06 | 0.224 | -0.459 | -0.0109 | -0.866 | 0.0212 (inactive) | 0.217 | 0.171 | -0.924 (inactive)
3 | O=C1O[C@@H](c2ccccc2)[C@@H](c2ccccc2)N2[C@@H](c3ccc(OCCO)cc3)[C@]3(C(=O)Nc4ccc(C#CCCO)cc43)[C@@H](C(=O)NC[C@H](O)c3ccccc3)[C@H]12 | 0.591 (inactive) | 0.708 | 3.19 (inactive) | 1.4 (inactive) | 1.53 (inactive) | 0.688 (inactive) | 0.136 | 2.21 (inactive) | 1.71 (inactive) | 0.235 | 0.225 | -0.0616 | 0.808 | -0.301 | 0.407 | -0.821 | -1.33 (inactive) | -0.479 | -0.468 | -0.293 (inactive)
4 | COc1ccc(C(=O)Nc2ccc(CN3C(=O)[C@]4(O[C@H](CC(=O)N5CCC[C@H]5CO)[C@@H]([Si](C)(C)c5ccc(OC)cc5)[C@@H]4C)c4ccccc43)cc2)cc1 | -0.951 (inactive) | 0.385 | 7.69 (inactive) | 1.45 (inactive) | -0.749 (inactive) | 0.598 (inactive) | 0.424 | 2.62 (inactive) | 1.45 (inactive) | 4.87 | -1.14 | 0.362 | -4.53 | -2.83 | -4.35 | -2.48 | -0.0307 (inactive) | -1.09 | -2.1 | -1.98 (inactive)
5 | CC(C)NC(=O)[C@@H]1c2ccccc2C(=O)N(C(C)C)[C@H]1c1ccc(CO)cc1 | 1.17 (inactive) | -0.228 | 3.85 (inactive) | 1.18 (inactive) | 0.151 (inactive) | 0.207 (inactive) | 0.0843 | 0.274 (inactive) | 0.614 (inactive) | 0.964 | 0.772 | 0.0383 | 1.8 | 0.333 | 0.947 | 1.59 | -0.423 (inactive) | -0.104 | -0.952 | 0.842 (inactive)
6 | CCCCN1CC=CC23O[C@@H]4C=CCCOC(=O)C4[C@H]2C(=O)N(CCCCCO)[C@@H]3C1=O (stereo not given in full) | 0.4 (inactive) | -0.363 | 1.47 (inactive) | 0.48 (inactive) | 2.26 (inactive) | 0.331 (inactive) | -0.0028 | 1.28 (inactive) | 0.0393 (inactive) | 1.46 | 0.761 | 0.159 | 0.858 | 1.83 | 0.916 | 0.84 | 0.615 (inactive) | 0.117 | -0.832 | -0.318 (inactive)
7 | CN1C(=O)C2C=CC(C(O)c3ccc(F)cc3)N(N(c3ccccc3)c3ccccc3)C2C1=O (stereo not given) | -1.46 (inactive) | -0.483 | 0.362 (inactive) | 1.27 (inactive) | 0.39 (inactive) | 1.17 (inactive) | -1.16 | -0.948 (inactive) | -1.82 (inactive) | -1.39 | -0.631 | -2.01 | 0.153 | 0.0431 | -0.462 | -1.03 | -0.802 (inactive) | 0.399 | -1.03 | -0.867 (inactive)
8 | CC(=O)Nc1cc(Br)ccc1C(=O)NCc1ccccc1 | -0.813 (inactive) | -0.0929 | 3.88 (inactive) | 0.423 (inactive) | 0.0319 (inactive) | 0.229 (inactive) | -0.283 | -0.714 (inactive) | -0.427 (inactive) | -0.393 | -0.196 | 0.814 | -0.0731 | -0.0267 | 0.0237 | -0.56 | -0.907 (inactive) | 0.782 | 1.25 | 0.14 (inactive)
9 | O=C(NC1CC1)[C@@H]1c2ccccc2C(=O)N(Cc2cc(F)cc(C(F)(F)F)c2)[C@H]1c1ccc(CO)cc1 | -0.857 (inactive) | -0.205 | 1.88 (inactive) | 0.115 (inactive) | 0.943 (inactive) | 0.0358 (inactive) | -0.185 | -0.0603 (inactive) | 0.463 (inactive) | 0.515 | 0.35 | -0.392 | -0.134 | -1.65 | 0.88 | 0.86 | -0.587 (inactive) | 0.0276 | -0.232 | 1.36 (inactive)
